Assay outcomes from PubChem BioAssay.
The list is not random: actives were taken first. Their share in the collection is about 2.4%.
WRN inhibitor: blocks human WRN helicase; Q14191; AID 651768; Potency, µM (doses to about 114 µM), for inactives: at the highest dose activity change, negative = inhibition, most hits filed as inhibitors; WRN helicase unwinding, fluorescent forked duplex, kinetic; hit rate 0.46% among 360,000; note: potency is the fitted concentration of half-maximal effect; % is set by controls: 0 for no effect and ±100 for the full control effect; nearly all actives have a fitted effect of over 55% in size
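Enzyme (20 nM final) and test compound sit together 15 min at room temperature before substrate addition. Substrate is a single-forked duplex oligonucleotide (100 nM) labelled with fluorophore and quencher, with 2 mM ATP; helicase unwinding raises red fluorescence, read kinetically.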
Pol kappa inh-1: blocks human DNA polymerase kappa activity; AID 588579; Q9UBT6; hit rate 0.53% among 400,000; Potency, µM (top dose mostly 107 µM), for the others: top-dose activity, negative = inhibition, hits mostly inhibitors; purified Pol kappa, fluorescent DNA synthesis assay, 10 min; note: potency is the fitted concentration of half-maximal effect; % is set by controls: 0 for no effect and ±100 for the full control effect
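Readout: fluorescence, taken kinetically at 0 and 10 min. Conditions: 10 nM Pol kappa, 15 min RT compound preincubation, 50 nM substrate final. Controls: enzyme-free buffer wells.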
Pol iota inh: inhibitors of human DNA polymerase iota; Q9UNA4; Pol iota fluorescent replication assay, 10 min; Potency, µM (titrated, usually from 115 µM), without a hit: at the highest dose activity, negative = inhibition, most hits filed as inhibitors; hit rate 1% among 390,000; AID 588590; note: potency is the fitted concentration of half-maximal effect
Target sequence (Q9UNA4 whole entry, looked up): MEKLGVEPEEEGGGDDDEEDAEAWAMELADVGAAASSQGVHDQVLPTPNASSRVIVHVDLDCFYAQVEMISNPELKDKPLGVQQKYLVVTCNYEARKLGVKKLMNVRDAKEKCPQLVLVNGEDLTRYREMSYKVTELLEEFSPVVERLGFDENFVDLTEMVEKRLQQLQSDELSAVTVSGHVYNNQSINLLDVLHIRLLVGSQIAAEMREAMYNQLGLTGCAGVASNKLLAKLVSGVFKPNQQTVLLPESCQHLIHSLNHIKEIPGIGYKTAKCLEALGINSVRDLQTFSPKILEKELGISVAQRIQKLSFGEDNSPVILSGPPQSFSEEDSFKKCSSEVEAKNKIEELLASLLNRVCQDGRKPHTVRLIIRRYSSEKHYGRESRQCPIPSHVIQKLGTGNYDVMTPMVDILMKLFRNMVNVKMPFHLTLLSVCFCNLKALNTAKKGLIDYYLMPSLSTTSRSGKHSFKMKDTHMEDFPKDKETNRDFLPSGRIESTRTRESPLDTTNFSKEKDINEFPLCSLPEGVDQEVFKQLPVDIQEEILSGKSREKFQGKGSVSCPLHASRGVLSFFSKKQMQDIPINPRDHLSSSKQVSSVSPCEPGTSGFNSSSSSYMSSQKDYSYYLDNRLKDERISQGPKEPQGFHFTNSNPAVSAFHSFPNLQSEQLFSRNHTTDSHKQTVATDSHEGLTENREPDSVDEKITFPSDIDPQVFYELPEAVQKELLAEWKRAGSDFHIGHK
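Pol iota at 10 nM preincubated 15 min with compounds at room temperature; reaction started with fluorescent substrate, 50 nM final. Fluorescence read kinetically at 0 and 10 min; buffer-only wells as negative control.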
FEN1 inhibitor: human FEN1 inhibition. hit rate 0.35% among 390,000. Potency, µM (top dose mostly 114 µM), for inactives: at the top dose activity change, negative = inhibition, usual class: inhibitors. Recombinant FEN1 flap cleavage, fluorescence, 15 min; note: potency is the fitted concentration of half-maximal effect; % is set by controls: 0 for no effect and ±100 for the full control effect; nearly all actives have a fitted effect of over 65% in size
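With each library titrated from low to high concentration, compounds met 10 nM FEN1 for 15 min at room temperature before 50 nM substrate was added; readings at 0 and 15 min fed four-parameter Hill curve fits.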
Pol eta inh-1: DNA polymerase eta (human) inhibition; Potency, µM (series often up to 114 µM), without a hit: at the highest dose activity change, negative = inhibition, actives largely listed as inhibitors; recombinant Pol eta, fluorescent DNA replication assay; hit rate 1.2% among 390,000; Q9Y253; note: potency is the fitted concentration of half-maximal effect; % is set by controls: 0 for no effect and ±100 for the full control effect
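Pol eta at 10 nM preincubated with compounds 15 min at room temperature; reaction started with fluorescent substrate (50 nM final) and read kinetically at 0 and 10 min.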
Pol beta inh: blocks human DNA polymerase beta activity | P06746 | Pol beta primer extension/strand displacement, fluorescence kinetic | Potency, µM (top dose mostly 114 µM), inactives show top-dose activity change, negative = inhibition, usual class: inhibitors | hit rate 1.3% among 340,000 | AID 485314; note: potency is the fitted concentration of half-maximal effect; % is set by controls: 0 for no effect and ±100 for the full control effect
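Pol beta (10 nM) and compounds were preincubated 15 min at room temperature, then 50 nM substrate (final) started primer extension/strand displacement. Reads were taken at 0 and 10 min; concentration-response data were fitted to a four-parameter Hill equation.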
GALK inh confirm: galactokinase (human) inhibition, confirmation | hit rate 70% among 150 | Potency, µM (highest dose often 115 µM), for the others: top-dose activity, negative = inhibition, hits mostly inhibitors | shares compounds with Pol eta inh-1 | purified GALK, Kinase-Glo ATP depletion luminescence
Redox cycling: counter-screen for GALK inhibitors: redox cycling H2O2 generation | Potency, µM (series often up to 115 µM), inactives show at the highest dose activity change, negative = H2O2 signal, usual class: inhibitors | AID 2035 | shares compounds with Pol eta inh-1 | Phenol red-HRP H2O2 redox cycling, absorbance 600 nm | hit rate 40% among 150
HEK293 tox: HEK-293 cytotoxicity, GALK inhibitor secondary; shares compounds with Pol eta inh-1; HEK-293 viability, ATP luminescence (CellTiter-Glo), 24/48 h; Potency, µM (doses to about 46.1 µM), inactives show top-dose activity change, negative = cytotoxicity, hits mostly inhibitors; hit rate 10% among 170; note: potency is the fitted concentration of half-maximal effect; % is set by controls: 0 for no effect and ±100 for the full control effect
Pol kappa inh-2: confirmation of human DNA polymerase kappa inhibitors; shares compounds with Pol eta inh-1; purified Pol-kappa, fluorescent strand-displacement substrate; Potency, µM, actives largely listed as inhibitors; hit rate 76% among 920; AID 720501; note: potency is the fitted concentration of half-maximal effect
Pol eta inh-2: confirmation of human DNA polymerase eta inhibitors | shares compounds with Pol eta inh-1 | hit rate 64% among 2,600 | Pol eta primer extension, TAMRA/BHQ fluorescence, 10 min | AID 720502 | Potency, µM, most hits filed as inhibitors; note: potency is the fitted concentration of half-maximal effect
An asterisk follows results filed as active; ? = inconclusive; . = no result given; [ ] = another dose, or the depositor's remark. Calls come from the whole dose curve; as a rule, active = well fitted curve in the direction sought with a large enough effect; inconclusive = small, poorly fitted or top-dose-only effect, or another doubt; inactive = no such curve, though single readings can be large; an effect the other way counts as inactive or inconclusive.

SMILES | WRN inhibitor | Pol kappa inh-1 | Pol iota inh | FEN1 inhibitor | Pol eta inh-1 | Pol beta inh | Pol eta inh-2 | others
O=C(Nc1ccc(S(=O)(=O)Nc2nccs2)cc1)c1ccc(F)cc1 | -6% | -10% | 106% | -2% | -16% | -14% | .
COc1ccccc1OCC(=O)Nc1cc(NC(=O)COc2ccccc2OC)cc(C(=O)O)c1 | -23% | -11% | 197% | 1% | -7% | -3% | .
O=C(COc1ccccc1C(=O)Nc1ccccc1F)Nc1ccc(Br)cc1 | . | 3% | 16% | 3% | . | . | .
CN(C)CCP(=O)(c1ccccc1)c1ccccc1 | -7% | 0% | -1% | 14% | -15% | 20% | .
CCn1c2ccccc2c2cnc(N=CN(C)C)c(C#N)c21 | -17%[57.1 µM] | -14% | 11% | ? | -25% | 5% | .
COc1cc(/C=N/NC(=O)C(Cc2c[nH]c3ccccc23)NC(=O)OCc2ccccc2)cc([N+](=O)[O-])c1O (configuration not stated) | ? | ? | ? | -16% | 20µM* | 50µM* | ?
CC(=O)Nc1c(O)nc(SCC(=O)Nc2nnc(SCc3ccccc3)s2)[nH]c1=O | -4%[11.6 µM] | ? | 25µM* | ? | 35µM* | -24% | ?
CN1C(=O)C(C)(C)c2cc(S(=O)(=O)NCc3ccc(C(=O)Nc4ccc(Cl)cc4)cc3)ccc21 | . | -10% | 9% | -8% | -11% | 43% | .
O=C1C2C3C=CC(CC3)C2C(=O)N1/N=C/c1ccc(O)c(O)c1 (configuration not stated) | -15%[57.1 µM] | ? | ? | 6% | 4µM* | ? | ?
COc1ccc(C(=O)N(Cc2cc(OC)c(OC)c(OC)c2)CC2CCCO2)cc1 (configuration not stated) | . | 8% | 2% | -5% | -10% | 49% | .
CC(=O)Nc1ccc(/C=C/c2nc(-c3ccccc3O)n(-c3ccccc3)n2)cc1 | . | -10% | -19% | 14% | -8% | -11% | .
CC1CN(C(=O)N2CCC(C(=O)NCCC3=CCCCC3)CC2)c2ccccc2O1 (configuration not stated) | . | -13% | -27% | 17% | -4% | -1% | .
Cc1nc2ccccc2n2c(O)c(CC(=O)O)cc12 | ? | ? | ? | ? | 79µM* | ? | ? | Pol kappa inh-2=67*
O=C(Nc1nonc1-c1ccc(Cl)cc1)c1ccccc1F | . | -23% | 8% | -11% | -17% | -3% | .
CCOc1ccc(NC(=O)CSc2ncc(S(=O)(=O)c3ccc(F)c(C)c3)c(=O)[nH]2)cc1 | . | 0% | ? | 3% | 1% | 8% | .
CCC(C)NC(=O)c1cccc(OCc2c(C)noc2C)c1 (configuration not stated) | -32%[57.1 µM] | 0% | 15% | -3% | 9% | -1% | .
O=C(COc1ccccc1)NCCSCc1ccco1 | -33%[57.1 µM] | ? | ? | -3% | 14µM* | ? | ?
COc1ccc(CNC(=O)Cn2c(=O)nc(-c3ccccc3)c3ccccc32)cc1OC | . | -8%[60.1 µM] | 16% | 3% | -13% | 1% | .
O=c1c(-c2cc(F)cc(F)c2)nc2cncnc2n1Cc1ccc(F)cc1 | . | -11%[60.1 µM] | . | . | . | . | .
CC(=C\C(=O)O)/C(=C/c1ccco1)C(=O)O | 2%[11.6 µM] | ? | ? | -16% | ? | ? | .
Cc1ccc(S(=O)(=O)NC(=O)c2ccc(-c3ccc(C)c4ccccc34)o2)cc1 | ? | ? | ? | -29% | 32µM* | ? | ?
CC(C)CC1NC(=O)c2cccnc2-n2c1nc1cc(F)ccc1c2=O (configuration not stated) | 1% | . | . | . | -2% | . | .
CC(C)=CCc1c2c(c3occ(-c4ccc(O)cc4)c(=O)c3c1O)C=CC(C)(C)O2 | -7% | ? | 18% | -12% | ? | ? | .
C/C(=N\Nc1cccc(C(=O)O)c1)c1ccc(Cl)s1 | -18% | 71µM* | 35µM* | 5% | 20µM* | 32µM* | 27*
O=c1[nH][nH]c2cc(=O)n(-c3ccc(Cl)cc3)nc12 | ? | 79µM* | ? | -32% | ? | ? | ? | Pol kappa inh-2=17*
O=C(Nc1nnc(C2CC2)s1)C1CC(=O)N(c2ccc3c(c2)OCCO3)C1 (configuration not stated) | -26%[57.1 µM] | ? | 45µM* | 11% | 20µM* | ? | ?
CCOC(=O)N1CCN(C(=O)Cn2ncc3ccccc32)CC1 | -20%[57.1 µM] | ? | ? | -17% | ? | 20µM* | ?
CCNc1nc(Oc2ccc(OCC(=O)OC)nn2)nc(N2CCOCC2)n1 | . | -18% | 6% | 0% | -16% | -1% | .
O=C(CCCn1c(=O)c2sccc2n(CC(=O)NCc2ccco2)c1=O)NCc1ccco1 | -11%[11.6 µM] | -10% | ? | 4% | 79µM* | -1% | ?
Cc1cc(S(=O)(=O)Nc2nc(CN3CCOCC3)nc3sc4c(c23)CCC4)cc(C)c1C | ? | ? | 25µM* | -14% | 18µM* | . | ? | Pol kappa inh-2=?
